# Source: PubChem BioAssay
# Activity calls are given as the source filed them.
# Key:
# [1] = small molecules captured by biotinylated probe aFSTL3 – biochemical, small-molecule microarray, fluorescence 635/667, stem cell growth factor project, primary screen (AID 1064); conditions: higher = more signal;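 also: measures binding of the biotinylated anti-FSTL3 antibody to printed compounds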
# [2] = binders from COS7 lysate, DM2A8 probe, primary screen, torsin A project, cell lysate, small-molecule microarray, fluorescence 635/667 (AID 1065); conditions: higher = more signal, COS7 lysate expressing mutant human TOR1A
# [3] = small molecules captured by biotinylated probe aFGF2 – biochemical, small-molecule microarray, fluorescence 635/667, stem cell growth factor project, primary screen (AID 1067); conditions: higher = more signal;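 also: measures binding of biotinylated aFGF2 protein to printed compounds on slides; z-score merges feature fluorescence and signal-to-noise across triplicate slides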
# [4] = small molecules captured by biotinylated probe aFGF10 – biochemical, small-molecule microarray, fluorescence 635/667, stem cell growth factor project, primary screen (AID 1071); conditions: higher = more signal;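 also: score merges 667 nm spot intensity and signal to noise from triplicate slides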
# [5] = molecular target: Neurogenic locus notch homolog protein 2 (Homo sapiens) (UniProt Q04721); assay: small molecules binding Notch2 protein – biochemical, small-molecule microarray, 635 nm fluorescence, stem cell growth factors, primary screen (AID 1073); conditions: higher = more signal
# [6] = molecular target: Pro-neuregulin-1, membrane-bound isoform (Homo sapiens) (UniProt Q02297); assay: small molecules binding neuregulin-1 protein – biochemical, small-molecule microarray, fluorescence 635/667, psychiatric disease protein project, primary screen (AID 1075); conditions: NRG1 binding, 635 nm fluorescence, higher = more signal;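 also: score combines 667 nm spot fluorescence with signal to noise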
# [7] = system: Neuregulin-1 EGF-like domain; assay: small molecules binding NRG1 EGF domain – biochemical, small-molecule microarray, 635 nm fluorescence, primary screen (AID 1081); conditions: higher = more signal;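 also: binding of the protein to compounds printed on small-molecule microarray slides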
# [8] = FRG1 expression reporter modulators in myotubes – cell-based, C2C12 myotubes, firefly/Renilla luciferase, luminescence, FRG1 inhibition for FSHD, primary screen (AID 1084); conditions: FRG1 promoter luciferase, higher = more signal, called active from +8 up or from −8 down
# [9] = small molecules captured by biotinylated probe aFST – biochemical, small-molecule microarray, fluorescence 635/667, stem cell growth factor project, primary screen (AID 1086); conditions: higher = more signal;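 also: score merges 667 nm fluorescence with signal-to-noise of each printed compound spot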
# [10] = binders of probe aHhip on microarray, primary screen, stem cell growth factor project, biochemical, small-molecule microarray, fluorescence 635/667 (AID 1087); conditions: higher = more signal;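 also: score merges spot fluorescence at 667nm with spot signal to noise ratio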
# Neurogenic locus notch homolog protein 2 (Homo sapiens), sequence (Q04721 whole entry, looked up, canonical isoform): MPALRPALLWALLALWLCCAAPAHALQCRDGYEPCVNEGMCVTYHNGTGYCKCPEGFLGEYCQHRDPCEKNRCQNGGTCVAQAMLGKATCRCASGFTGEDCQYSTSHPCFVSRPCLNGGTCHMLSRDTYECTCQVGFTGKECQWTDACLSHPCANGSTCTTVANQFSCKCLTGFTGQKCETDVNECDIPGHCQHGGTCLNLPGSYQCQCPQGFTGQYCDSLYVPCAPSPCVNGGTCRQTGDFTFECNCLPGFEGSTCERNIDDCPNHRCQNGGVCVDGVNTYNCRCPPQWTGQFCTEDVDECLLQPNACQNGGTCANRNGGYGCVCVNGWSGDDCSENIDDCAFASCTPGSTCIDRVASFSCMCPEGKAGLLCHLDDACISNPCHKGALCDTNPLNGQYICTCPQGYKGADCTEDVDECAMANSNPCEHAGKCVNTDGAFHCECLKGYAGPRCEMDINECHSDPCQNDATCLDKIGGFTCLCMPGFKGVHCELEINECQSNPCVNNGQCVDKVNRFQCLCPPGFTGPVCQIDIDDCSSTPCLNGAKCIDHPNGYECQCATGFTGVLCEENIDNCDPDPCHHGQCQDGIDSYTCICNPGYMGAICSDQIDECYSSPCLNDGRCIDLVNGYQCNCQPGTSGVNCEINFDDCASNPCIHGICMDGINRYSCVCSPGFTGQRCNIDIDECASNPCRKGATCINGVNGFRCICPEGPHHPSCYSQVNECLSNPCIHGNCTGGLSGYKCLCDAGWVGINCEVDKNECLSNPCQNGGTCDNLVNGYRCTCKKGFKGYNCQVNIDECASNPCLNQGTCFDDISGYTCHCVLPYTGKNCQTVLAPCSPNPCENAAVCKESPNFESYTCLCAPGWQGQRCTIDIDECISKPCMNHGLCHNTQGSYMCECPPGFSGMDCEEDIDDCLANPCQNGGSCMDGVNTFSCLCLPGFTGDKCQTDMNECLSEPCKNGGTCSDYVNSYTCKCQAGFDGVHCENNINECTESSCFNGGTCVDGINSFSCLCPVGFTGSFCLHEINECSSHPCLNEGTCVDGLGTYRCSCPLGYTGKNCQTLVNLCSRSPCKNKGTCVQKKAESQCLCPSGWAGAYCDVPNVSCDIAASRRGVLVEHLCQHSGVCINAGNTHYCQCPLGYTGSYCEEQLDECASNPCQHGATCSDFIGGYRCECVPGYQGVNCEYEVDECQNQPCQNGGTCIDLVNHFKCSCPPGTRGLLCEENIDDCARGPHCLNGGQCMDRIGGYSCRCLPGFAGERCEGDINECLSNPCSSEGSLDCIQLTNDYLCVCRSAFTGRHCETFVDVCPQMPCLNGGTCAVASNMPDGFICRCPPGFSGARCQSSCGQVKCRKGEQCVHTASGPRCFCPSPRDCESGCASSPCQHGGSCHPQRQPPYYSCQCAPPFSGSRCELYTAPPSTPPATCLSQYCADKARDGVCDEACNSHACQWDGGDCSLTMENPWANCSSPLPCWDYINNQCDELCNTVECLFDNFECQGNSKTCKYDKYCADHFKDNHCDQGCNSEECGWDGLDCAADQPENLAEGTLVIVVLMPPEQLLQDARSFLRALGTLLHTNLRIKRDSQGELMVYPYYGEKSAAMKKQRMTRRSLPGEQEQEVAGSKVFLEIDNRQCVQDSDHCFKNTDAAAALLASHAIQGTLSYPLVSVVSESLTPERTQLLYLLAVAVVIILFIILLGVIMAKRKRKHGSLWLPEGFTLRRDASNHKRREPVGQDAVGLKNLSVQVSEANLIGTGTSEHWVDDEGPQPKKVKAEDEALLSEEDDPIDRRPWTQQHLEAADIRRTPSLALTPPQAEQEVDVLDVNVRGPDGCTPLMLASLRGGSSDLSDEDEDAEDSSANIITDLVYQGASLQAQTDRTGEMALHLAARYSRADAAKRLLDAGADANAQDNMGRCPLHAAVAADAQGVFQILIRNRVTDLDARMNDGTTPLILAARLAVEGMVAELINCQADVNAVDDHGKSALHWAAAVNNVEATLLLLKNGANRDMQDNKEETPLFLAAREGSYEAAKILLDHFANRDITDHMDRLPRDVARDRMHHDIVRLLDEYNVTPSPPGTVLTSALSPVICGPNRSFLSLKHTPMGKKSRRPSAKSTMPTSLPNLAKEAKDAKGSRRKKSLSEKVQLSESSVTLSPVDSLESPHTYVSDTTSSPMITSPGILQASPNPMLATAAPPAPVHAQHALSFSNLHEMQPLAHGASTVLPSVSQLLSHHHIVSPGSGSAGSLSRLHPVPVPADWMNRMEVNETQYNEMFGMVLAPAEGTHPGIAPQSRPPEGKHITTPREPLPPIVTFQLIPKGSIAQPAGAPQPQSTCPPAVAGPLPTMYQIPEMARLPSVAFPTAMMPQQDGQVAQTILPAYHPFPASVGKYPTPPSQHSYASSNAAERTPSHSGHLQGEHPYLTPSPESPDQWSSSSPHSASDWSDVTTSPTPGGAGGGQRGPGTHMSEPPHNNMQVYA
# Pro-neuregulin-1, membrane-bound isoform (Homo sapiens), sequence (Q02297 whole entry, looked up, the tested form may be a part, canonical isoform): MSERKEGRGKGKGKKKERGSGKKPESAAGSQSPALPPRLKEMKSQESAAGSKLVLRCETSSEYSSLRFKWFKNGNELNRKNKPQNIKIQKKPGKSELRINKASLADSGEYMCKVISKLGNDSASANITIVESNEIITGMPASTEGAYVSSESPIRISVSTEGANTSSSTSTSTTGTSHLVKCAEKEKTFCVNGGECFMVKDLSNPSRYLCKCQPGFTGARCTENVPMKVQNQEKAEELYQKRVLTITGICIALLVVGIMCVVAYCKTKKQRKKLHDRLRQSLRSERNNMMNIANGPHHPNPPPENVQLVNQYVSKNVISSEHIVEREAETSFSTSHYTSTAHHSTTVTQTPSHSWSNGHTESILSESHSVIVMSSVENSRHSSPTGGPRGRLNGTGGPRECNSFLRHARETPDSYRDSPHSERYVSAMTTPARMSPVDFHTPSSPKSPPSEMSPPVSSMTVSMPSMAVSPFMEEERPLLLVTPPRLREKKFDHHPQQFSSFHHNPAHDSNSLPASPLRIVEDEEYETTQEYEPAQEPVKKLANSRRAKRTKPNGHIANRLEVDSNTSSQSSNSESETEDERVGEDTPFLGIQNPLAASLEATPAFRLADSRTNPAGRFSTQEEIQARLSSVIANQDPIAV
compound,measurement,setting,value
C=C(COC)C(=O)CC[C@H](OC(C)=O)c1ccc(OCCO)cc1,composite z-score,[1],-0.198
same,composite z-score,[2],-0.722
same,composite z-score,[3],-0.0533
same,composite z-score,[4],1.21
same,composite z-score,[5],-0.189
same,composite z-score,[6],-0.0732
same,composite z-score,[7],1.1
same,z-score,[8],1.08 (inactive)
same,composite z-score,[9],0.375
same,composite z-score,[10],-0.191
CC=CC(O)C1C=CC2C(=O)NC(=O)C2N1Nc1ccccn1 (stereo not given),composite z-score,[1],-0.293
same,composite z-score,[2],0.205
same,composite z-score,[3],-0.151
same,composite z-score,[4],0.204
same,composite z-score,[5],1.03
same,composite z-score,[6],0.934
same,composite z-score,[7],1.24
same,z-score,[8],0.571 (inactive)
same,composite z-score,[9],0.128
same,composite z-score,[10],-0.0618
COC(=O)C1=CC(CCCO)=CC(c2ccc(CN3CCCC3)cc2)N(Cc2cc3c(cc2Br)OCO3)C=C1C(=O)OC (stereo not given),composite z-score,[1],0.942
same,composite z-score,[2],1.66
same,composite z-score,[3],0.19
same,composite z-score,[4],1.26
same,composite z-score,[5],1.61
same,composite z-score,[6],2.4
same,composite z-score,[7],1.18
same,z-score,[8],0.046 (inactive)
same,composite z-score,[9],1.97
same,composite z-score,[10],0.0605
COCCCNC(=O)[C@@]1(c2ccc([N+](=O)[O-])cc2)CC(=O)N(CC23CC4CC(CC(C4)C2)C3)[C@@H]1c1ccc(CO)cc1I,composite z-score,[1],0.456
same,composite z-score,[2],-0.243
same,composite z-score,[3],-0.034
same,composite z-score,[4],0.246
same,composite z-score,[5],0.218
same,composite z-score,[6],1.13
same,composite z-score,[7],1.3
same,z-score,[8],-2.2 (inactive)
same,composite z-score,[9],0.15
same,composite z-score,[10],-0.236
COc1ccc(C#Cc2ccc3c(c2)[C@]2(C(=O)N3)[C@H](C(=O)N3CCCCCCC3)[C@H]3C(=O)O[C@H](c4ccccc4)[C@H](c4ccccc4)N3[C@@H]2c2ccc(O)cc2)cc1,composite z-score,[1],2.46
same,composite z-score,[2],0.578
same,composite z-score,[3],0.102
same,composite z-score,[4],0.295
same,composite z-score,[5],0.97
same,composite z-score,[6],-0.234
same,composite z-score,[7],1.24
same,z-score,[8],0.626 (inactive)
same,composite z-score,[9],2.24
same,composite z-score,[10],0.606
COc1ccc(NC(=O)O[C@H]2[C@@H]3OC(=O)[C@H](Cc4cccc(Br)c4)C/C=C/C[C@@H](Cc4cccc(Br)c4)C(=O)O[C@H]3[C@@H](OC)O[C@@H]2CO)cc1,composite z-score,[1],0.0355
same,composite z-score,[2],1.4
same,composite z-score,[3],0.0929
same,composite z-score,[4],0.579
same,composite z-score,[5],0.935
same,composite z-score,[6],0.558
same,composite z-score,[7],0.453
same,z-score,[8],3.13 (inactive)
same,composite z-score,[9],0.421
same,composite z-score,[10],0.285
C[C@@]12COC[C@]13C=C(Br)[C@H](C2)[C@@]1(CO1)C3=O,composite z-score,[1],0.129
same,composite z-score,[2],-1.21
same,composite z-score,[3],-0.04
same,composite z-score,[4],-0.455
same,composite z-score,[5],-0.895
same,composite z-score,[6],-0.708
same,composite z-score,[7],-1.12
same,z-score,[8],-0.293 (inactive)
same,composite z-score,[9],-0.476
same,composite z-score,[10],-0.134
CC1CC/C=C\[C@H]2OC34C=CCN(C(C)(C)C)C(=O)[C@H]3N(C(CO)C(C)C)C(=O)[C@@H]4C2C(=O)O1 (stereo not given in full),composite z-score,[1],-0.259
same,composite z-score,[2],2.01
same,composite z-score,[3],-0.141
same,composite z-score,[4],0.323
same,composite z-score,[5],-0.147
same,composite z-score,[6],0.867
same,composite z-score,[7],1.5
same,z-score,[8],1.44 (inactive)
same,composite z-score,[9],-0.0219
same,composite z-score,[10],-0.318
CN(C)CCCCCCNC(=O)[C@@H]1C[C@@H]2C(=O)N[C@@H](CCCCN)C(=O)N2[C@@H]1c1ccc(O)cc1,composite z-score,[1],3.77
same,composite z-score,[2],1.82
same,composite z-score,[3],0.939
same,composite z-score,[4],1.2
same,composite z-score,[5],1.65
same,composite z-score,[6],2.91
same,composite z-score,[7],1.53
same,z-score,[8],0.918 (inactive)
same,composite z-score,[9],3.81
same,composite z-score,[10],3.69
COCC(=C=CC[C@H](O)c1cccc(OCCO)c1)C[C@H](O)COCc1ccccc1,composite z-score,[1],0.0102
same,composite z-score,[2],0.823
same,composite z-score,[3],-0.0602
same,composite z-score,[4],0.427
same,composite z-score,[5],0.276
same,composite z-score,[6],1.51
same,composite z-score,[7],1.31
same,z-score,[8],0.574 (inactive)
same,composite z-score,[9],0.256
same,composite z-score,[10],-0.476
COc1ccc(C(O)C2C=CC3C(=O)N(c4ccccc4)C(=O)C3N2Nc2ccc(C(C)C)cc2)c2ccccc12 (stereo not given),composite z-score,[1],-0.0766
same,composite z-score,[2],0.309
same,composite z-score,[3],0.0442
same,composite z-score,[4],0.7
same,composite z-score,[5],1.59
same,composite z-score,[6],1.49
same,composite z-score,[7],1.16
same,z-score,[8],-1.31 (inactive)
same,composite z-score,[9],1.83
same,composite z-score,[10],-0.148
C[C@@H]1ON(c2ccc(I)cc2)[C@H](c2ccc(OC(=O)OC(C)(C)C)cc2)[C@H]1C(=O)N1C(=O)OC[C@H]1Cc1ccccc1,composite z-score,[1],-0.478
same,composite z-score,[2],0.0988
same,composite z-score,[3],-0.175
same,composite z-score,[4],0.253
same,composite z-score,[5],0.756
same,composite z-score,[6],0.178
same,composite z-score,[7],0.492
same,z-score,[8],3.7 (inactive)
same,composite z-score,[9],0.238
same,composite z-score,[10],-0.0672
CN(C)CCCC[C@@H]1NC(=O)[C@@H]2C[C@H](C(=O)O)[C@H](c3cccc(OCCO)c3)N2C1=O,composite z-score,[1],0.119
same,composite z-score,[2],-0.326
same,composite z-score,[3],-0.186
same,composite z-score,[4],-0.392
same,composite z-score,[5],-0.561
same,composite z-score,[6],-0.579
same,composite z-score,[7],-0.106
same,z-score,[8],1.3 (inactive)
same,composite z-score,[9],-0.124
same,composite z-score,[10],-0.175
COc1cc(NN2C(C(O)C3CCCCC3)C=CC3C(=O)N(c4ccccc4)C(=O)C32)cc(OC)c1OC (stereo not given),composite z-score,[1],1.44
same,composite z-score,[2],-0.28
same,composite z-score,[3],-0.116
same,composite z-score,[4],0.56
same,composite z-score,[5],1.7
same,composite z-score,[6],1.67
same,composite z-score,[7],1.18
same,z-score,[8],0.374 (inactive)
same,composite z-score,[9],0.964
same,composite z-score,[10],-0.202
NCCCCCNC(=O)[C@H]1C[C@H]2C(=O)N[C@@H](Cc3ccccc3)C(=O)N2[C@H]1c1ccc(O)cc1,composite z-score,[1],2.14
same,composite z-score,[2],-0.045
same,composite z-score,[3],0.175
same,composite z-score,[4],0.199
same,composite z-score,[5],0.685
same,composite z-score,[6],1.73
same,composite z-score,[7],0.573
same,z-score,[8],0.902 (inactive)
same,composite z-score,[9],1.46
same,composite z-score,[10],0.883
CC(=O)N1CC(C(O)C2C=CC3C(=O)NC(=O)C3N2Nc2ccc(Cl)cc2Cl)c2ccccc21 (stereo not given),composite z-score,[1],0.856
same,composite z-score,[2],-0.0312
same,composite z-score,[3],0.203
same,composite z-score,[4],0.925
same,composite z-score,[5],1.28
same,composite z-score,[6],1.7
same,composite z-score,[7],0.727
same,z-score,[8],0.425 (inactive)
same,composite z-score,[9],0.496
same,composite z-score,[10],0.0854
COc1ccc(C(=O)Nc2cccc(CN3C(=O)[C@@]4(O[C@@H](CC(=O)N(CCO)Cc5ccccc5)[C@H]([Si](C)(C)c5ccc(OC)cc5)[C@H]4C)c4ccccc43)c2)cc1,composite z-score,[1],-0.117
same,composite z-score,[2],0.741
same,composite z-score,[3],-0.119
same,composite z-score,[4],0.079
same,composite z-score,[5],-0.342
same,composite z-score,[6],0.585
same,composite z-score,[7],1.09
same,z-score,[8],-2.55 (inactive)
same,composite z-score,[9],-0.141
same,composite z-score,[10],0.0274
